The list is not random: actives were taken first. Their share in the collection is about 3.4%.
PGC1a acetyl inh – PGC1a acetylation modulation, inhibitor mode | inhibition, % at 15.6 µM | AID 651687 | 350,000 tested, 0.17% active | U2OS PGC1a acetylation, AlphaScreen anti-acetyl-lysine; with virally co-expressed GCN5 acetyltransferase;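 active means every replicate shows inhibition of at least 40%; inconclusive means mean inhibition at least 40% but some replicate below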
PAX8 inh HTS – inhibitors of PAX8 transcriptional activity in RMG-I cells; AID 652154; 360,000 tested, 1.2% active; inhibition, % at 12.6 µM; RMG-I TPO-luciferase reporter, SteadyGlo, 24 h;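 active means mean replicate inhibition at least 60% with every replicate also reaching 60%; inconclusive means only one of the two criteria is met; inactive means mean below 60% and not all replicates reaching 60%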;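 further: luciferase light reporting Pax8 driven TPO promoter activity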
LGR2 inh – blocks bursicon-induced cAMP signaling via Drosophila LGR2 | HEK293 LGR2, CRE-luciferase, bursicon-stimulated, 4 h | inhibition, % at 9.99 µM | 380,000 tested, 0.35% active | AID 720647;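 active means drop in luminescence signal, shown as inhibition above about 50% in the replicate tests, limit read from the data, passing the limit was not always enough; inconclusive means probably only some replicates passing the limit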;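 further: agonist challenge used bursicon conditioned medium at about half maximal strength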
EWS-Fli block – EWS/Fli transcriptional activity inhibition; inhibition, % at 12.6 µM; AID 651661; 350,000 tested, 0.67% active; A673 NR0B1-luciferase reporter, viability-normalised;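 active means mean inhibition of at least 50% after viability correction, with every replicate also passing that limit; inconclusive means mean reaches 50% but only one of two replicates passes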;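 further: firefly luciferase signal divided by Alamar Blue viability fluorescence both relative to DMSO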
SIRT5 inh – blocks human SIRT5 desuccinylation of peptide; 330,000 tested, 1.1% active; inhibition, % at 15 µM; Q9NXA8; Purified SirT5, succinyl-peptide AMC, trypsin-coupled fluorescence; in the data active means inhibition above about 15%; inconclusive means no clear call, values can overlap the other calls
Target sequence (Q9NXA8 whole entry, looked up): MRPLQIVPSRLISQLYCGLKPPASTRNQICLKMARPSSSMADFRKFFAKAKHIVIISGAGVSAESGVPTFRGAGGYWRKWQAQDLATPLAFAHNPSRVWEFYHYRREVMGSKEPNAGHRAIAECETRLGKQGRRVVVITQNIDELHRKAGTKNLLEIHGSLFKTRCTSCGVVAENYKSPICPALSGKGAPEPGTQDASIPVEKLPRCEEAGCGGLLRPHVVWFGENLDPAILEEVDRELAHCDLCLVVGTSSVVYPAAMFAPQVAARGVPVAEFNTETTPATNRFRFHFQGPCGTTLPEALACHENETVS
Ecoli rRNA inh – inhibits bacterial ribosomal RNA function over humanized ribosomes; E. coli WT GFP vs humanized-ribosome RFP mutants, fluorescence, 24 h; active compounds read low; DMSO median 0, no signal -100; GFP signal change (wild-type ribosome), % (concentration not given with the values); 350,000 tested, 1.6% active; AID 720706;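 active means significant combined selectivity score with lowered wild-type GFP, culture density cut under 30%, mutant RFP and density less affected; inactive means any of these conditions unmet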
AID977621 – wild-type E. coli growth inhibition versus H69 humanized strain – H69 mutant RFP, wild-type GFP, cherry-pick, dose response; fluorescence, 24 h; shares compounds with Ecoli rRNA inh; AID 977621; 1,900 tested, under 10 active; activity change, negative = inhibition at 50 µM;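 active means Wild-type ribosome reporter drop at least double the humanized mutant ribosome reporter drop, growth loss under a set limit; inconclusive means no clear call, values can overlap the other calls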;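 further: wild-type GFP and H69 mutant RFP strains grown together 50/50 in each well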
AID977628 – growth of wild-type and h24-humanized E. coli strains – h24 mutant RFP vs wild-type GFP, cherry-pick, dose response; shares compounds with Ecoli rRNA inh; E. coli WT GFP strain growth, fluorescence, 24 h; activity change, negative = inhibition at 50 µM; 1,900 tested, under 10 active;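 active means compound lowering the normal-ribosome reporter at least twice as much as the humanized-ribosome reporter, growth loss under a set limit; inconclusive means no clear call, values can overlap the other calls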;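 further: wild-type GFP and h24 humanized RFP strains co-cultured 1 to 1 per well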
Numbers stand for hits; – = inactive; ? = inconclusive; · = no result given.

SMILES | PGC1a acetyl inh | PAX8 inh HTS | LGR2 inh | EWS-Fli block | SIRT5 inh | Ecoli rRNA inh | AID977621 | AID977628
O=C(O)CC/C(=C\c1ccc(N2CCOCC2)c([N+](=O)[O-])c1)c1nc2ccccc2s1 | – | – | – | – | – | – | · | ·
C/C=C/c1ccc([C@H]2[C@@H](CO)N(C(=O)C3CC3)[C@H]2CN(C)S(C)(=O)=O)cc1 | – | · | – | · | – | – | · | ·
COc1ccccc1NC(=O)CSc1nccn1Cc1ccc(F)cc1 | – | – | – | – | – | -24 | – | ·
Cc1cccc(C(=O)Nc2cccc(C(=O)N/N=C/c3ccncc3)c2)c1 | – | – | · | – | – | – | · | ·
Cc1cccc(N2CCN(Cc3nc(-c4ccc(F)cc4F)oc3C)CC2)n1 | – | – | – | – | – | -34 | – | –
COC(=O)c1ccc(CSc2nc(-c3ccccc3)cs2)o1 | – | · | – | – | – | -23 | – | ·
O=C(c1cccc2c1-c1ccccc1C2)N1CCCCC1 | · | – | – | – | – | -22 | – | ?
COc1ccc(CNC(=O)Cc2cn(C)c3ccccc23)c(OC)c1 | – | – | – | – | – | -24 | – | –
O=c1c2cc(Br)ccc2[nH]c(=S)n1Cc1ccccc1 | – | – | – | – | – | -36 | – | ·
CCOc1cccc(-c2cc(-c3n[nH]c(=S)n3CC)c3ccccc3n2)c1 | – | · | – | – | – | -37 | – | ?
CN1CCN(C(=O)C[C@H]2C[C@@H]3c4cc(NC(=O)C5CCOCC5)ccc4O[C@@H]3[C@@H](CO)O2)CC1 | – | – | – | – | – | – | · | ·
Cc1nc2c(C)cccn2c1/C(O)=C1\C(=O)C(=O)N(CCN2CCOCC2)C1c1cccs1 (centres undefined) | – | · | · | · | · | · | · | ·
CN1[C@H](C(=O)NC2Cc3ccccc3C2)[C@@H](CO)[C@@H]2Cn3c(ccc(C4=CCCC4)c3=O)[C@@H]21 | – | – | – | – | – | – | · | ·
O=S1(=O)c2ccccc2C(O)(c2ccccc2)c2ccccc21 | – | – | – | – | · | -21 | · | ?
C[C@H](CO)N1C[C@H](C)[C@@H](CN(C)C(=O)Nc2ccc(C(F)(F)F)cc2)OCc2cnnn2CCCC1=O | – | – | – | – | – | – | · | ·
CCOC(=O)C1CCCN(Cc2ccccc2F)C1 (centres undefined) | – | · | · | · | · | · | · | ·
COCC(=O)N1[C@@H]2CN(C(=O)Nc3ccccc3F)c3ccccc3[C@@H]2[C@@H]1CO | – | – | – | – | – | -18 | – | ?
Cc1cc(C(=O)COC(=O)c2ccc(O)cc2)c(C)n1CC(F)(F)F | – | – | – | – | – | -20 | – | –
CC(C)OCC(O)CN1CCC(Cc2ccccc2)CC1 (centres undefined) | – | – | – | – | – | – | · | ·
CC(C)(C)OC(=O)NCCCCCc1cn([C@@H](CO)C(=O)NCCCCCCCCCCC(=O)N2CCN(C(=O)OC(C)(C)C)CC2)nn1 | · | – | · | – | – | – | · | ·
O=C(Nc1cc(F)ccc1F)N[C@H]1CC[C@H](CCn2cc(C3CCCC3)nn2)O[C@H]1CO | – | – | – | · | – | – | · | ·
Cc1cccc(OCCNc2ncccc2[N+](=O)[O-])c1 | – | – | – | – | · | -17 | ? | ·
COc1ccc(-c2ccccc2)cc1NC(=O)c1ccncc1 | · | – | · | – | – | -31 | – | ·
S=C(c1cn(Cc2ccc(Br)cc2)c2ccccc12)N1CCOCC1 | – | – | – | · | · | · | · | ·
O=C(C[C@H]1C=C[C@H](NC(=O)CC2CC2)[C@@H](CO)O1)NCC(F)(F)F | – | · | – | · | – | – | · | ·
SMILES | PGC1a acetyl inh | PAX8 inh HTS | LGR2 inh | EWS-Fli block | SIRT5 inh | Ecoli rRNA inh | AID977621 | AID977628
Cc1nn2c(C)c(C(=O)Nc3ccccc3)cnc2c1-c1ccccc1 | – | – | – | – | – | -32 | – | –
Cc1cccc(-c2ccc([C@@H]3[C@@H](CO)N4C(=O)CN(C(=O)Cc5ccccn5)C[C@H]34)cc2)c1 | – | – | – | – | – | – | · | ·
CCOc1ccccc1/C=C/c1cc(C(=O)O)c2ccccc2n1 | · | – | – | – | – | -23 | – | ·
Cc1noc(C)c1NC(=O)Nc1ccc2c(c1)C(=O)N([C@H](C)CO)C[C@H](C)[C@@H](CN(C)C(=O)Nc1ccc3c(c1)OCO3)OCCCC[C@@H](C)O2 | – | · | – | – | – | -37 | – | ?
C[C@H]1CN([C@@H](C)CO)C(=O)c2cc(-c3cccnc3)cnc2O[C@@H]1CN(C)C(=O)c1cccc(F)c1 | – | · | – | – | – | – | · | ·
CC=Cc1ccc2n(c1=O)C[C@H]1[C@H](CO)[C@@H](C(=O)NC3CCC3)[C@@H]2N1Cc1ccncc1 (mixture of isomers) | · | · | – | – | – | – | · | ·
CN1CCN(CC(=O)c2cc(C(C)(C)C)c(O)c(C(C)(C)C)c2)CC1 | – | – | – | – | – | -31 | – | –
Cc1ccccc1S(=O)(=O)NCC[C@@H]1CC[C@H](NS(=O)(=O)c2ccccc2C)[C@@H](CO)O1 | – | – | – | – | – | – | · | ·
O=C(Nc1nc2ccccc2[nH]1)c1ccc(F)cc1 | – | · | – | – | – | – | · | ·
COc1ccc2c3c(n(C)c2c1)[C@H](CO)N(CC1CCOCC1)CC31CCN(Cc2nccs2)CC1 | · | · | – | – | – | – | · | ·
S=C(c1ccc(-c2ccc(Cl)cc2)o1)N1CCCCC1 | – | · | – | · | · | · | · | ·
COc1ccc(-c2csc(NC(=O)c3ccccc3F)n2)cc1 | – | – | – | – | – | – | · | ·
Cc1cc(C(=O)COC(=O)C2=NN(c3ccccc3)C(=O)CC2)c(C)n1CC(F)(F)F | – | – | – | – | – | – | · | ·
CCc1cc2ccc(OC)cc2nc1SCC(=O)N1CCN(C(=O)c2ccco2)CC1 | – | – | – | – | – | -26 | – | ·
Cc1ccc(S(=O)(=O)Nc2ccc3c(c2)C(=O)N([C@H](C)CO)C[C@@H](C)[C@@H](CN(C)S(=O)(=O)c2ccc(C)cc2)OCCCC[C@H](C)O3)cc1 | – | – | – | – | – | – | · | ·
Cc1noc(C)c1NC(=O)Nc1ccc2c(c1)C(=O)N([C@@H](C)CO)C[C@H](C)[C@@H](CN(C)C(=O)Nc1ccc3c(c1)OCO3)OCCCC[C@H](C)O2 | – | · | – | – | – | – | – | –
